This is an account of results in PubChem BioAssay (NCATS).

“And” between values parts separate entries of the source, which are not always exact repeats. Equal entries are not always repeated. Inconclusive results are not listed. A number with no mark means an inactive call. The source made the active and inactive calls. Unless noted, the call rests on the fitted dose curve; in most records, active means well fitted curve in the direction sought with a large enough effect; inconclusive means small, poorly fitted or top-dose-only effect, or another doubt; inactive means no such curve, though single readings can be large; an effect the other way counts as inactive or inconclusive.

Test [1] has as its target Calcium and integrin-binding protein 1 (Homo sapiens) (UniProt Q99828). In words: Primary qHTS for Identification of Calcium Integrin Binding Protein 1 (CIB1) Competitor (AID 1508620). Further: potency means the concentration at half of the fitted maximal effect.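 On activity change, negative = inhibition: GST tagged CIB1 binding a fluorescein labelled alphaIIb integrin peptide tracer; top concentration of the series differs between compounds; on the % scale 0 is the no-effect control and ±100 the full control effect.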 An outline of the steps:
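CIB1-GST (1 uM final) and compound incubated 15 min at room temperature before adding FITC-alphaIIb peptide tracer (100 nM final). Competition for binding read by fluorescence polarization (ex 480, em 540) after another 15 min at room temperature.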

A short description of test [2]: Counterscreen qHTS for small molecule stabilizers of the endoplasmic reticulum resident proteome: GLuc-NoTag assay (AID 1508627).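 Further: SH-SY5Y cells given compound then 100 nM thapsigargin to empty ER calcium; series mostly up to about 76 µM; 0% = thapsigargin alone and -100% = DMSO vehicle control.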 Summed up: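 Luminescence of Gaussia luciferase secreted into the medium (coelenterazine, 0.07x final, unlysed cells) was the read-out. Human SH-SY5Y neuroblastoma cells constitutively secreting untagged GLuc received compound for 19 h, then 100 nM thapsigargin for 4 h.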
For orientation: Counterscreens check selectivity or assay interference.

Test [3] is described as follows: Cell Viability qHTS for small molecule stabilizers of the endoplasmic reticulum resident proteome (AID 1508629).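 Further: human SH-SY5Y neuroblastoma cells carrying the GLuc-SERCaMP reporter; compound exposure about 46 h in total before the viability read; on the % scale 0 is the no-effect control and ±100 the full control effect.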 Conditions: cell viability counter-screen, 100 nM thapsigargin for final 4 h.
Test [4] can be described thus: A High-Content qHTS Against Drug Library for the Identification of Small Molecules that Inhibit DYT1 Early Onset Primary Dystonia-Associated Cell Pathology (AID 1645839; calls by dose curve; further: potency means the concentration at half of the fitted maximal effect). Summed up:
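In this high-content image screen, delE TorsinA mislocalization in inducible Flp-In 293 cells is scored as %pathology, with cell count serving as the counterscreen. Compound exposure lasts 48 h under tetracycline induction in reduced-serum medium.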

The target of test [5] is Cytochrome P450 2D6 (Homo sapiens) (UniProt P10635). In words: Cytochrome P450 family 2 subfamily D member 6 (CYP2D6) small molecule antagonists: luciferase biochemical (cell-free) qHTS assay (AID 1645840; active means well fitted curve in the direction sought with a large enough effect in the repeat runs; an effect the other way counts as inactive or inconclusive; further: nearly all actives have a fitted effect of over 55% in size; further: potency means the concentration at half of the fitted maximal effect). An outline of the steps:
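P450-Glo luminescent screen: recombinant CYP2D6 enzyme–proluciferin substrate mix preincubated with compound 10 min at room temperature, then NADPH regeneration added for 1 h at room temperature. Detection reagent added for 20 min; luciferin light read as relative luminescence units.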

Test [6] deals with Cytochrome P450 3A4 (Homo sapiens) (UniProt P08684). In words: Cytochrome P450 family 3 subfamily A member 4 (CYP3A4) small molecule antagonists: luciferase qHTS assay (AID 1645841; active means well fitted curve in the direction sought with a large enough effect in the repeat runs; an effect the other way counts as inactive or inconclusive; further: nearly all actives have a fitted effect of over 45% in size; further: potency means the concentration at half of the fitted maximal effect). An outline of the steps:
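Luminescent CYP3A4 activity readout: compounds plus enzyme-substrate mix 10 min at room temperature, reaction started with NADPH regenerating system for 1 h, stopped with detection reagent, read after 20 min. Ketoconazole served as control.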

The target of test [7] is Cytochrome P450 2C9 (Homo sapiens) (UniProt P11712). In words: Cytochrome P450 family 2 subfamily C member 9 (CYP2C9) small molecule antagonists: luciferase biochemical (cell-free) qHTS assay (AID 1645842; active means well fitted curve in the direction sought with a large enough effect in the repeat runs; an effect the other way counts as inactive or inconclusive; further: nearly all actives have a fitted effect of over 55% in size; further: potency means the concentration at half of the fitted maximal effect). An outline of the steps:
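Luminescence, after 20 min with luciferin detection reagent, reflected CYP2C9 turnover during a 1 h NADPH-driven reaction at 37C. Enzyme-substrate mix contained 0.4% bovine serum albumin and was preincubated with compound 10 min at room temperature.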
(In qHTS, concentration-response curves come from the screen itself.)

Test [8] has as its target Calcium and integrin-binding protein 1 (Homo sapiens) (UniProt Q99828). In words: Validation qHTS for Identification of Calcium Integrin Binding protein 1 (CIB1) Competitor (AID 1508618). Further: on the % scale 0 is the no-effect control and ±100 the full control effect. An outline of the steps:
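CIB1-GST (1 uM final) in 5 mM HEPES pH 7.4, 125 mM NaCl, 5 mM CaCl2, 0.01% Tween20 was preincubated 15 min at room temperature with compound (up to 114 uM), then FITC-alphaIIb peptide (100 nM) added for 15 min; fluorescence polarization read.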

Test [9] in a line: Primary qHTS for small molecule stabilizers of the endoplasmic reticulum resident proteome: Secreted ER Calcium Modulated Protein (SERCaMP) assay (AID 1508630). Further: on the % scale 0 is the no-effect control and ±100 the full control effect. Summed up: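 GLuc-SERCaMP-expressing SH-SY5Y cells, pretreated 16 h with compound, are challenged with thapsigargin to empty ER calcium stores; after 4 h, coelenterazine is added directly to the medium and luminescence is imaged.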

Test [10] is described as follows: Confirmatory qHTS for small molecule stabilizers of the endoplasmic reticulum resident proteome: Secreted ER Calcium Modulated Protein (SERCaMP) assay (AID 1508628). Further: potency means the concentration at half of the fitted maximal effect; nearly all actives have a fitted effect of over 40% in size. An outline of the steps: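 We seeded SH-SY5Y-GLuc-SERCaMP cells, added compounds (three concentrations in the primary run, eleven up to 76.6 uM in confirmation), incubated 16 h, depleted ER calcium with thapsigargin, and read luciferase 4 h later.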

Chain of Cytochrome P450 2C9 (Homo sapiens) (P11712 whole entry, looked up): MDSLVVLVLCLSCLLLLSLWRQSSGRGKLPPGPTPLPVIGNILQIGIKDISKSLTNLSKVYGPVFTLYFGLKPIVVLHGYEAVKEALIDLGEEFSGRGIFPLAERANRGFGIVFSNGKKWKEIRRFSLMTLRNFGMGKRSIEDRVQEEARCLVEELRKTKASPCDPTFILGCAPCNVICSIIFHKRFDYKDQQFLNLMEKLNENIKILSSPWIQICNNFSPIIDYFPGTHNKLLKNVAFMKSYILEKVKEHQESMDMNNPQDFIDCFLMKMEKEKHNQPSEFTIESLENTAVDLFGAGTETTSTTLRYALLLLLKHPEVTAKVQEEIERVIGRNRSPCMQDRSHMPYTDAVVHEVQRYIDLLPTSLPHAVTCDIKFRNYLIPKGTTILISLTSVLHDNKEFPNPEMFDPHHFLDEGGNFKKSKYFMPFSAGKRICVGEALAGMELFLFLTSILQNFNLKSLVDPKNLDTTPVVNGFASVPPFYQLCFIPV
Chain of Cytochrome P450 2D6 (Homo sapiens) (P10635 whole entry, looked up): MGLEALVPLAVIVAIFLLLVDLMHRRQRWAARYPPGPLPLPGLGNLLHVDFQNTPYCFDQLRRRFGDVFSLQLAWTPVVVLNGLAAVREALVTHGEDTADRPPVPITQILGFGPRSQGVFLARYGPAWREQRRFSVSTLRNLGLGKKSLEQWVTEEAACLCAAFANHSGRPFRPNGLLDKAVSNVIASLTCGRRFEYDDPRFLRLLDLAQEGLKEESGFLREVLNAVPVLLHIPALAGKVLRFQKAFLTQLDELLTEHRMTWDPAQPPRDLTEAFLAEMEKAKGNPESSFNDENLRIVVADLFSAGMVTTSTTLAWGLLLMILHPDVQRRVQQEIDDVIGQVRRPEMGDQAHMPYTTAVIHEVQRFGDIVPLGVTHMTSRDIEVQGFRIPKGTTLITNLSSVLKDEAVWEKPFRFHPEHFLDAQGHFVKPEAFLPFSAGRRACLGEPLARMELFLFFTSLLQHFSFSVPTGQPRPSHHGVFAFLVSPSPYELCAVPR
Chain of Calcium and integrin-binding protein 1 (Homo sapiens) (Q99828 whole entry, looked up): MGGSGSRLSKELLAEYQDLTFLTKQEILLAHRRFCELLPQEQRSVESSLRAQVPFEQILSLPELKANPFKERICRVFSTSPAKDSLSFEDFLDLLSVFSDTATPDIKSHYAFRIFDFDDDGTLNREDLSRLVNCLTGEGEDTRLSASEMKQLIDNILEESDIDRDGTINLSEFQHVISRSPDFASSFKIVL
Chain of Cytochrome P450 3A4 (Homo sapiens) (P08684 whole entry, looked up): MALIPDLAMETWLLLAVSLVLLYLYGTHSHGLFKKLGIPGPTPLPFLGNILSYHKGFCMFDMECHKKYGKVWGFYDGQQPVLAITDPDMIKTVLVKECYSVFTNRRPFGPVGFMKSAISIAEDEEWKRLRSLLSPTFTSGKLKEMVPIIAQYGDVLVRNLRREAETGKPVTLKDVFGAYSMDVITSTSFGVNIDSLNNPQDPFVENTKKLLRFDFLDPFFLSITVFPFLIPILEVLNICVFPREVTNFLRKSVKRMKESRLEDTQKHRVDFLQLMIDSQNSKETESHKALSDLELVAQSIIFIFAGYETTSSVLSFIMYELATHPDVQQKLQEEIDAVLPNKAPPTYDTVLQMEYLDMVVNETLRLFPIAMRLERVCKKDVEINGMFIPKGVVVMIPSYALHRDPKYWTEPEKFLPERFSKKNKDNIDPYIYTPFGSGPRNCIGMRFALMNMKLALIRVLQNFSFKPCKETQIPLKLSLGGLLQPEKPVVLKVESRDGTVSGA

As to `C[C@H](N)C(=O)N[C@@H](C)C(=O)NC1[C@H]2CN(c3nc4c(cc3F)c(=O)c(C(=O)O)cn4-c3ccc(F)cc3F)C[C@@H]12` (stereo partly drawn), the Potency entry in test [1], in [2], in test [4], in test [5], in test [6] and in [7] was “inactive” in each case. Besides, in test [3], the max response is -5.88%.

As for `N[C@@H](Cn1ccc(=O)c(O)c1)C(=O)O`, the result in test [8] was inactive. For the same molecule, in test [1], the activity change, negative = inhibition is 2.21% [at 12.4 µM]. Moreover, the Potency entry in [9] is “inactive”.

`Cn1cnc2c(NCc3ccccc3)nc(NCCO)nc21`: the outcome in test [8] was inactive. For the same molecule, the Potency result in test [9] was “inactive”.

As to `Clc1ccc2c(c1)N=C(N1CCNCC1)c1ccccc1N2`, in [8], the outcome was inactive. Also, the Potency entry in test [1] and in test [2] was “inactive” each time. In test [10], the Potency is 14.1 µM (active) and 10 µM (active).

Take `CCC(=O)O[C@H]1[C@H](O[C@@H]2[C@@H](C)[C@H](O[C@H]3C[C@@](C)(OC)[C@@H](O)[C@H](C)O3)[C@@H](C)C(=O)O[C@H](CC)[C@@](C)(O)[C@H](O)[C@@H](C)C(=O)[C@H](C)C[C@@]2(C)O)O[C@H](C)C[C@@H]1N(C)C`: the Potency entry in [1], in test [2], in [4], in test [5] and in test [7] was “inactive” each time. The Potency is 20 µM (active) in [10] and 18.2 µM (active) in test [6]. Moreover, the max response in test [3] was 17.4%.

`CN(C)c1cc2c(Nc3ccc4c(cnn4Cc4ccccc4)c3)ncnc2cn1`: the result in test [8] was inactive.

In the case of `Nc1ncnc2n[nH]c(Nc3ccc(F)cc3)c12`, the result in [8] was inactive. Further, the Potency entry in test [1] and in test [9] was “inactive” throughout.

Consider `CC(C)C(=O)Nc1cccc(C2CN3CCSC3=N2)c1` (stereo not drawn), for which the Potency entry in test [1], in [9], in test [4] and in test [5] was “inactive” each time.

On to `Nc1c(I)cc(I)c(C(=O)N(CCC(=O)O)c2ccccc2)c1I`, for which the Potency entry in test [1], in test [9], in test [4] and in [5] was “inactive” each time.

`O=C(O)Cc1ccccc1Oc1ccc(Cl)cc1Cl`: the Potency entry in [1], in test [9], in test [4] and in test [5] was “inactive” each time.

In the case of `CC(=O)/C=C/C=C1/C2CCC(C2)C1(C)C` (stereo not drawn), the Potency result in [1], in [9] and in [4] was “inactive” throughout. Also, in test [5], the Potency is 17.4 µM (active).

With `COc1ccc([C@@H]2Sc3ccccc3NC(=O)[C@@H]2O)cc1`, the Potency result in [1], in [9] and in [4] was “inactive” throughout. Besides, in [5], the Potency is 13.8 µM (active).

As to `CCOC(=O)N1CCC(Nc2ccc(Cl)cc2N)CC1`, the Potency result in test [1] is “inactive”. The max response in test [3] was -17.4%. Also, the figures for the Potency in test [5] and in [7] were 7.76 µM (active) and 8.71 µM (active), respectively.

`COC(=O)/C=C(/C)N`: the Potency result in test [1], in [9], in [4] and in test [5] was “inactive” throughout.

For `CCCCC(=O)OCC(=O)[C@H]1[C@H](C)C[C@H]2[C@@H]3C[C@H](F)C4=CC(=O)C=C[C@]4(C)[C@@]3(F)[C@@H](O)C[C@@]21C`, the Potency result in test [1], in test [9] and in test [4] was “inactive” throughout.

Consider `Cc1cccc(N(C)C(=S)Oc2ccc3c(c2)CCC3)c1`, for which the Potency result in test [1], in test [9], in [4] and in test [5] was “inactive” in each case.

Regarding `Cc1ccc(C(=O)Oc2ccc(C(O)CNC(C)(C)C)cc2OC(=O)c2ccc(C)cc2)cc1` (stereo not drawn), the Potency result in test [1] and in [9] was “inactive” in each case.

With `CCC1=C[C@@H]2CN(C1)Cc1c([nH]c3ccccc13)[C@@](C(=O)OC)(c1cc3c(cc1OC)N(C)[C@H]1[C@@](O)(C(=O)OC)[C@H](OC(C)=O)[C@]4(CC)C=CCN5CC[C@]31[C@@H]54)C2`, the Potency result in test [1] and in test [9] was “inactive” each time.

Take `O=c1[nH]sc2cc(Cl)ccc12`: the Potency in [1] was 3.55 µM (active). Also, the Potency result in [9], in test [4] and in test [5] was “inactive” in each case.

Consider `CC[C@@]1(O)C(=O)OCc2c1cc1n(c2=O)Cc2c-1nc1ccccc1c2/C=N/OC(C)(C)C`, for which the Potency entry in test [1] and in [9] was “inactive” each time.

As to `Clc1ccc2c(c1)Nc1ccccc1S2`, the Potency result in [1], in [9], in test [4] and in [5] was “inactive” each time.

As for `CC(=O)[C@@]1(O)CC[C@H]2[C@@H]3C[C@H](C)C4=CC(=O)CC[C@]4(C)[C@H]3CC[C@@]21C`, the Potency entry in test [1], in test [9], in [4] and in [5] was “inactive” in each case.

`OCCOCCN1CCN(C(c2ccccc2)c2ccc(Cl)cc2)CC1` (stereo not drawn): the Potency entry in test [1] and in [9] was “inactive” in each case.

Take `Nc1c[n+](N2CCOCC2)no1`: the Potency entry in test [1], in test [9], in test [4] and in [5] was “inactive” each time.

For the molecule `COc1c(C)c2c(c(O)c1C/C=C(\C)CCC(=O)OCCN1CCOCC1)C(=O)OC2`, the Potency entry in test [1], in [9] and in test [4] was “inactive” each time. In addition, the Potency in [5] was 13.8 µM (active).

In the case of `O=C(OCCN1CCOCC1)c1cccnc1Nc1cccc(C(F)(F)F)c1`, the Potency entry in test [1] and in test [9] was “inactive” each time.

Take `CN1CC(=O)N2[C@H](c3ccc4c(c3)OCO4)c3[nH]c4ccccc4c3C[C@@H]2C1=O`: the Potency entry in test [1], in test [9] and in test [4] was “inactive” in each case.

For `COc1ccc2c(c1)c(CC(=O)OC/C=C(\C)CC/C=C(\C)CCC=C(C)C)c(C)n2C(=O)c1ccc(Cl)cc1`, the Potency entry in test [1], in test [9] and in test [4] was “inactive” throughout. Also, the Potency in [5] is 12.3 µM (active).

Turning to `O=S(=O)(O)c1ccc2nc(-c3ccccc3)[nH]c2c1`, the Potency entry in test [1], in [9] and in [4] was “inactive” each time. For the same molecule, the Potency in test [5] was 9.77 µM (active).

In the case of `CC(=O)OCC(=O)[C@@]1(O)CCC2C3CCC4=CC(=O)CC[C@]4(C)C3[C@@H](O)C[C@@]21C` (stereo partly drawn), the Potency entry in [1], in [9], in test [4] and in test [5] was “inactive” each time.

For `Cc1oc(-c2ccccc2)nc1CCC(=O)c1ccc(CC2SC(=O)NC2=O)cc1` (stereo not drawn), the Potency result in test [1] and in [9] was “inactive” each time.

Turning to `CC(C(O)c1ccccc1)N(C)CCOC(c1ccccc1)c1ccccc1` (stereo not drawn), the Potency entry in [1] is “inactive”. Besides, the Potency is 31.6 µM (active) in test [10], 0.0309 µM (active) in test [5] and 13.8 µM (active) in test [7]. The max response in test [3] was -4.6%.

In the case of `COC(=O)[C@H]1[C@H]2C[C@@H]3c4[nH]c5cc(OC)ccc5c4CCN3C[C@H]2C[C@@H](OC(=O)/C=C/c2ccc(O)c(OC)c2)[C@@H]1OC`, the Potency entry in [1] and in test [5] was “inactive” each time. In addition, the Potency in [10] was 20 µM (active).

With `CCCc1ccc(OCC(=O)N2CCN(C(=O)COc3ccc(CCC)cc3OC)CC2)c(OC)c1`, the Potency entry in test [1], in test [9] and in test [5] was “inactive” throughout. In addition, the Potency in test [4] is 11.2 µM (active).

For `CCCCC(CC)CNC(=O)CC(C)OC(=O)CCC(=O)O` (stereo not drawn), the Potency result in test [1], in [9] and in test [4] was “inactive” in each case.

On to `C=CCNc1nc(NCC=C)nc(N2CCN(C(c3ccc(F)cc3)c3ccc(F)cc3)CC2)n1`, for which the Potency result in test [1], in test [4], in test [5] and in test [7] was “inactive” throughout. Further, the max response in [3] was 26.9%.

Turning to `CN1CCC(=C2c3ccccc3CCc3cccnc32)CC1`, the Potency entry in [1] and in [4] was “inactive” throughout. Besides, the max response in [3] is 12.6%.
